Calls of active or inactive are those of the source. The rule behind the calls is not given here.
Target: Thyrotropin receptor (Homo sapiens) (UniProt P16473)
Experiment: qHTS for antagonists of the Thyroid Stimulation Hormone Receptor: Hit Validation for Inverse Agonism
Details: active compounds read high
Source text: The thyroid-stimulating hormone receptor (TSHR) is a member of the 7 trans-membrane-spanning receptor (7TMR) family of cell surface receptors. TSHR-mediated hyperthyroidism is important in thyroid pathology. The development of small molecule antagonists of TSHR may lead to therapeutic approaches for TSHR-mediated hyperthyroidism caused by constitutively activating mutations or stimulating auto-antibodies associated with Graves' disease. Graves' disease is the leading cause of hyperthyroidism and is caused by autoantibodies that stimulate TSHR (TsAbs) causing thyroid growth and unregulated overproduction of thyroid hormones and existing treatments have liabilities (agranulocytosis). In addition, TSHRs are known to be expressed in multiple extrathyroidal tissues including bone, brain, kidney, testis, fat and cells of the immune system but the role of the TSHR in these tissues is not clear. Therefore, TSHR antagonists/inverse agonists could be used as probes of extrathyroidal TSHR function. Finally, TSHR inverse agonists, which are a subclass of antagonists that inhibit agonist-independent (or basal or constitutive) TSHR signaling, could be used to inhibit TSH-independent signaling in patients with recurrent or metastatic thyroid cancer who are receiving thyroid hormone to suppress TSH. […]

Chain of Thyrotropin receptor (Homo sapiens) (P16473 whole entry, looked up): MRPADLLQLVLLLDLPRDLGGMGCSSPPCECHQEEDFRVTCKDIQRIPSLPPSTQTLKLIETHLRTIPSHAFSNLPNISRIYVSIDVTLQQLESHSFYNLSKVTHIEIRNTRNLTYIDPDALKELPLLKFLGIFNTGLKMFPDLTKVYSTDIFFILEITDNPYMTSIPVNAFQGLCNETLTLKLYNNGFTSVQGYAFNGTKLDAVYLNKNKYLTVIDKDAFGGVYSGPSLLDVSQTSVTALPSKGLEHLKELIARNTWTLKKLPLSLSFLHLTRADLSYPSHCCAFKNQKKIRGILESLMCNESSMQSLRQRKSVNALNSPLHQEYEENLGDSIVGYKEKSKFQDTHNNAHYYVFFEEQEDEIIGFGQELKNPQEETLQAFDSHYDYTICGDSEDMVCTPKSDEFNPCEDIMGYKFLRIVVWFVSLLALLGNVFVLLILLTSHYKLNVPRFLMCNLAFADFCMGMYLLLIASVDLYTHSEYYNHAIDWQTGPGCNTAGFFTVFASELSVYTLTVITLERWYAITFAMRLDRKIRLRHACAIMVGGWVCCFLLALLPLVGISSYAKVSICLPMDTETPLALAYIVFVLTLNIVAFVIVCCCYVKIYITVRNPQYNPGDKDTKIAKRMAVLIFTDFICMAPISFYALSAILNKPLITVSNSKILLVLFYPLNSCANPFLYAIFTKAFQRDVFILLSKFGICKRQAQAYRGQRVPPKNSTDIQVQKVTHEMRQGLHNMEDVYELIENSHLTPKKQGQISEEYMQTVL

Question: `COC(=O)C1=C(c2ccc(-c3ccccc3)c(F)c2)C[C@@H]2CC[C@H]1N2C(=O)NCCOc1ccccc1` was tested. Which max inhibition did it give?
Answer: 75% (active)

Source: PubChem BioAssay AID602442 (National Center for Advancing Translational Sciences (NCATS), 2012)
